# Measured values taken from PubChem BioAssay (NCATS).
# Records with an inconclusive call do not appear. A number with no mark means an inactive call. Calls of active or inactive are those of the source. Calls come from the whole dose curve; as a rule, active = well fitted inhibition curve with a large enough effect; inconclusive = small, poorly fitted or top-dose-only effect; inactive = flat fitted curve, though single readings scatter.
# Tested on: CRL-7250
# Assay: Cytotoxic Profiling of Annotated Libraries Using Quantitative High-Throughput Screening (AID 1296008); note: nearly all actives have a fitted effect of over 60% in size
# Conditions: Five cell lines viability, CellTiter-Glo ATP luminescence, 48-72 h; max response: hits give low values
# Outline: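 Cells exposed to compounds for 48 or 72 hr at 37 degrees Celsius. Viability read as ATP-coupled luminescence with CellTiter-Glo after 10 min at room temperature.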
# % is set by controls: 0 for no effect and ±100 for the full control effect; potency is the fitted concentration of half-maximal effect.
Compound,max response,Potency,outcome
CCOCCOC(=O)/C=C/c1ccc(OC)cc1,-7.76%,,
C=C1C(O)C(O)C2(CC3C(C)=CCC4C(C)(CO)CCCC34C)OC2C1O (stereo not given),-2.93%,,
C=C1C(=O)O[C@@H]2/C=C(\C)C(=O)/C=C/[C@](C)(O)C[C@@H](OC(=O)C(C)C)[C@@H]12,,4.04 µM (active),
CC(C)c1ccc2c(c1)C(=O)CC1[C@@](C)(C(=O)O)CCC[C@]21C (stereo not given in full),2.88%,,
CS(=O)(=O)N(CC(=O)NCC1CC1)c1cc(C(F)(F)F)ccc1Cl,-0.912%,,
CC1=CC2C(CC1OC1OC(CO)C(O)C(O)C1O)C(C)CC(=O)C2C(C)C (stereo not given),0.564%,,
CO[C@H]1/C=C/[C@@](C)(O)/C=C/C(=O)O[C@H](C)[C@@H](C)CC/C=C/1C,-17.6%,,
O=C(O)c1cc(I)ccc1NC(=O)[C@H](Cc1ccccc1)NCc1ccccc1,-2.69%,,
Cc1cc(Nc2cc(N3CCN(C)CC3)nc(/C=C/c3ccccc3)n2)n[nH]1,,5.8 µM (active),
C=CC1(C)C=C2C(=O)OC(=O)C3=C(CCCC3(C)C)C2(O)CC1 (stereo not given),-0.556%,,
C=C1C(=O)OC2C1C(O)CC1(C)C(O)CCC(C=O)C21 (stereo not given),,,inactive
C[C@@H]1C[C@@H]2O[C@H]2/C=C\C=C\C(=O)Cc2c(Cl)c(O)cc(O)c2C(=O)O1,,4.53 µM (active),
C[C@H]1O[C@@H](O[C@H]2CC[C@@]3(C)C(CC[C@]4(C)C3CC=C3C5CC(C)(C)CC[C@]5(C(=O)O)CC[C@]34C(=O)O)C2(C)C)[C@H](O)[C@@H](O)[C@@H]1O (stereo not given in full),,,inactive
C=C(C)C1CCC2(C(=O)O)CCC3(C(=O)O)C(CCC4C5(C)CCC(O)C(C)(C(=O)O)C5CCC43C)C12 (stereo not given),,,inactive
CC1(C)CCCC2(C)C(C(=O)O)=CCC12 (stereo not given),-16.1%,,
COC(=O)C1=CO[C@@H](O[C@@H]2O[C@H](CO)[C@@H](O)[C@H](O)[C@H]2O)C2C1C(=O)C[C@H]2C (stereo not given in full),-1.68%,,
COc1ccc([C@H]2CNC(=O)C2)cc1OC1CCCC1,-5.24%,,
CC[C@H](NC(=O)[C@H](CS(=O)(=O)CC1CC1)N[C@@H](c1ccc(F)cc1)C(F)(F)F)C(=O)C(=O)NC1CC1,3.55%,,
CC1CC(O)/C=C/C(O)C(O)CC(=O)Cc2c(Cl)c(O)cc(O)c2C(=O)O1 (stereo not given),2.61%,,
CC(C)[C@@H]1C(=O)N(S(C)(=O)=O)[C@@H]2CCN(C(=O)/C=C/CN3CCCCC3)[C@H]21,,,inactive

Compound,max response,Potency,outcome
C=C(C)C1Cc2cc(C(=O)OC3OC(CO)C(O)C(O)C3O)ccc2O1 (stereo not given),-9%,,
COc1ccc2c(OC)c3ccoc3nc2c1OC,-6.93%,,
CC1CCC2(CO)C(C(=O)O)=CCCC2C1(C)CCc1ccoc1 (stereo not given),,,inactive
N#C[C@@H]1C[C@H](F)CN1C(=O)CNC1[C@H]2CN(C(=O)c3ccc(F)cc3)C[C@@H]12 (stereo not given in full),-1.2%,,
C=CC/C=C\C/C=C\CCCCCCCc1cccc(O)c1C(=O)O,,,inactive
CC(=O)OC1C[C@]2(C)C(O)CC(C)=C[C@H](OC(=O)c3ccc(O)cc3)C2[C@]1(O)C(C)C (stereo not given in full),1.7%,,
N#C[C@@H]1CCCN1C(=O)CNC12CC3CC(CC(O)(C3)C1)C2,2.02%,,
C=C[C@@](C)(O)CC/C=C(\C)C(=O)O[C@@H]1[C@@H]2O[C@]2(C)[C@H]2[C@H](O[C@@H]3O[C@H](CO)[C@@H](O)[C@H](O)[C@H]3O)OC=C[C@@]12O,-6.64%,,
CC1(C)CC[C@]2(C(=O)O[C@@H]3O[C@H](CO)[C@@H](O)[C@H](O)[C@H]3O)CC[C@]3(C)C(=CCC4[C@@]5(C)C[C@@H](O)[C@H](O)[C@](C)(C(=O)O)C5CC[C@]43C)C2C1O (stereo not given in full),2.5%,,
C=C(C(=O)O)C1CC2=C(C)CCCC2(C)C[C@@H]1O (stereo not given in full),,,inactive
Nc1ncnc2c([C@@H]3N[C@H](CO)[C@@H](O)[C@H]3O)c[nH]c12,-1.11%,,
CC(=O)NC1C(OC(C)(C)C2CCC3(C)C=C(C4CCC5C4(C)CC(O)C4OC(C(C)(C)O)CCC45C)CCC3O2)OC(CO)C(O)C1O (stereo not given),0.702%,,
CN(C)C/C=C/C(=O)Nc1cc2c(Nc3ccc(F)c(Cl)c3)ncnc2cc1OC1CCOC1 (stereo not given),,11.6 µM (active),
C=C[C@@]12COC(=O)C(=C)C1[C@@H](O)[C@H](C(=C)C(=O)OC)[C@@H](OC(=O)C(=C)CO)C2 (stereo not given in full),-22.2%,,
O=C1NC(Cc2ccccc2)C(=O)N2CCCC12 (stereo not given),,,inactive
C=CC(C)(CC/C=C(\C)C(=O)OC)OC1OC(COC(=O)CC(C)(O)CC(=O)O)C(OC2OC(CO)C(O)C(O)C2O)C(O)C1O (stereo not given),,,inactive
Clc1cc2c(NC3CCCC3)nnc(-c3ccncc3)c2cc1Cl,-13.3%,,
CO[C@H]1/C=C\O[C@@]2(C)Oc3c(C)c(O)c4c(O)c(c5c(nc6cc(C)ccn65)c4c3C2=O)NC(=O)/C(C)=C\C=C/[C@H](C)[C@H](O)[C@@H](C)[C@@H](O)[C@@H](C)[C@H](OC(C)=O)[C@@H]1C,-2.8%,,
Cc1cc(C)c(CNC(=O)c2cc(-c3ccc(CN4CCOCC4)cc3)cc3c2cnn3C2CCCC2)c(=O)[nH]1,1.71%,,
COc1c(C)c(OCC(O)C(C)(C)O)cc2c1COC2=O (stereo not given),4.27%,,
